# Assay results: PubChem BioAssay (NCI)
# About 83,000 compounds went through this panel and 20% of them were active in at least one assay; those are over-represented in the sample as a whole.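 Step 1: grow cells in 96-well plates. Step 2: add test compound at a single concentration. Step 3: incubate 48 h. Step 4: record percent growth.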 Values without a mark were called inactive.
# Tested on: SNB-19 CNS
# Assay: NCI-60 one-dose screen, 48 h (100 = growth as untreated, 0 = no growth, -100 = all killed)
# Conditions: 10 µM
# Protocol: Growth inhibition of the SNB-19 human tumor cell line is measured as a screen for anti-cancer activity. Cells are grown in 96 well plates and exposed to the test compound for 48 hours. Compounds are tested at a single concentration, which is 10^-5 M for most compounds. The reported endpoint is percent growth (GI% or GIPRCNT), where numbers from 0 - 100% represent growth inhibition, and numbers from -100% - 0 represent cell death. For example, a value of 40 represents 60% growth inhibition. A value of 0 means no net growth occurred over the course of the experiment. A value of -40 indicates 40% of cells at the beginning of the experiment died by the end of the experiment. A value of -100 means all cells are dead at the end of the experiment.
# NCI-60 Human Tumor Cell Lines Screen was performed using the standard one-dose NCI protocol, which is described in more detail at https://dtp.cancer.gov/discovery_development/nci-60/default.htm.
# Compounds with GIPRCNT values below 10 were considered active. Activity score was based on GIPRCNT using the following formula: […]
# Score is 0 for GIPRCNT values of 100 or above, 50 for GIPRCNT values of 0, and 100 for GIPRCNT values of -100.
row,Structure (SMILES),growth
1,CC1NC(=O)NC1CCCCCC(=O)O (stereo not given),99.8%
2,c1ccc(CN2COc3c(ccc4c3OCN(Cc3ccccc3)C4)C2)cc1,24%
3,O=c1[nH]n(-c2ccccc2)c(=O)cc1Cl,98.9%
4,O=C(c1ccccc1)C1CCC1,103%
5,CC(C)CCCC(=O)O,101%
6,CC1CC(O)CC(C)(C)C1 (stereo not given),104%
7,O=C(O)C(O)c1ccccc1 (stereo not given),108%
8,CCC(=O)Oc1ccc(OC)cc1,104%
9,O=C(CCNNC(=O)c1ccncc1)NCc1ccccc1,98.1%
10,Nc1nc(OCc2ccccc2)c2[nH]cnc2n1,104%
11,O=c1cc(-c2ccccc2)[nH]c(=S)[nH]1,104%
12,Cc1cc(Cc2cc(C)c(N)cc2N)c(N)cc1N,96.3%
13,CCCCCCCCCCC1CO1 (stereo not given),103%
14,Cc1ccc(O)c(C(=O)c2ccccc2)c1,92.2%
15,COc1cc(/C=C/C(=O)c2ccccc2)cc(OC)c1OC,83.8%
16,O=C(O)c1ccc(S(=O)(=O)O)cc1,106%
17,COc1nc(N)nc2c1ncn2C1OC(CO)CC1O (stereo not given),103%
18,CC(=O)Nc1ccc(NC(C)=O)c2c1C(=O)c1ccccc1C2=O,111%
19,Oc1ccc(Cc2ccccc2)c2cccnc12,19.6%
20,COc1ccc(C2(O)CCCCC2)cc1,102%

row,Structure (SMILES),growth
1,NC(N)=Nc1cc2ccccc2c2ccccc12,82.2%
2,CCN1C(=O)/C(=C/C=C/N(C)c2ccccc2)SC1=S,94.1%
3,CC(=O)OC1CC2C(C)(C)OC3CC(=O)OCC32C2CCC3(C)C(=CCC3c3ccoc3)C12C (stereo not given),101%
4,CC(C)=CC(=O)OC(=O)C=C(C)C,104%
5,CC1(C)OC(=O)C(c2ccsc2)C(=O)O1,108%
6,COc1ccc(/C=C/c2cccc[n+]2C)cc1,95.1%
7,N#C/C(=C\c1cc(O)c(O)c(O)c1)C(N)=O,101%
8,Cc1c(O)cccc1O,97.6%
9,C=CCc1cc(C(C)=O)cc(OC)c1O,105%
10,CCNc1nc2c(cnn2C)c(=O)[nH]1,109%
11,CCCCCC(C)(CC(=O)O)CC(=O)O,116%
12,C=CCCCCCCCCCOC(C)=O,98.3%
13,C#Cc1cccc(NC(=O)c2ccc(Cl)cc2Cl)c1,97.3%
14,Cn1cnc2nc(Cl)nc(Cl)c21,61.4%
15,O=C(O)CCC(NC(=O)OCc1ccccc1)C(=O)O (stereo not given),98.1%
16,CC(C)C1CCCCC1O (stereo not given),104%
17,CCOc1ccc(/C=N/N=C(N)N)cc1OCC,97.6%
18,COCCCC/C(=N\OCCN)c1ccc(C(F)(F)F)cc1,100%
19,O=[N+]([O-])c1ccc(O)c(S(=O)(=O)O)c1,105%
20,O=C1Cc2cc(O)ccc2O1,107%
